# Legend:
# Assay in all cases: DAPPL (digital affinity profiling via proximity ligation, sequencing); 10 mM Tris-HCl pH 7.5, 50 mM NaCl, 1 mM DTT, 4% glycerol, room temperature, 30 min; GST-TFs on glutathione beads, 16-mer random dsDNA library, 0.1% formaldehyde crosslink after washing; high values mean tight binding
# [1] = target: T1, FLI1 (Homo sapiens, UniProt Q01543 1-452); settings: protein: recombinant; tags: N-terminal GST; dsDNA, one strand shown
# T1 sequence: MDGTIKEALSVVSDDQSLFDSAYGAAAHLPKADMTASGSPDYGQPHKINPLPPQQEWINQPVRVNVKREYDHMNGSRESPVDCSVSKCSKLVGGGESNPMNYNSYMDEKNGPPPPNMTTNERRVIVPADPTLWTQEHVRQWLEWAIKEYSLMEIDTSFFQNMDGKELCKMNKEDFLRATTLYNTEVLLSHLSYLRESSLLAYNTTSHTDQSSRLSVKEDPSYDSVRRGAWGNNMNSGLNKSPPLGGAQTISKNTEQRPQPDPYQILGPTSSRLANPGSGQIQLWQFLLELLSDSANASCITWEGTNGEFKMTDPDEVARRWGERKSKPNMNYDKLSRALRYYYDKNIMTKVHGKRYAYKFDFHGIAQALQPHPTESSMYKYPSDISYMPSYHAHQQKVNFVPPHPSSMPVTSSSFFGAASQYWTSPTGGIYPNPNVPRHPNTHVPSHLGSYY
# Procedure, shortened: (§1)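 Pools of DNA-barcoded human transcription factors, expressed in yeast as GST fusions on glutathione beads and combined with a tag-only sample, were incubated with 200 nmole of a 16-mer random double-stranded DNA library. Incubation took 30 min at room temperature in Tris/NaCl/DTT/glycerol buffer and was followed by washing, 0.1% formaldehyde crosslinking, proximity ligation (BsaI/T4 ligase, 1 h, 37 °C), PCR amplification and sequencing on an Illumina NextSeq500. Binding signal is the ratio of a hexamer's read frequency for a factor to its frequency for the tag-only sample.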
# [2] = target: T2, ELK1 (Homo sapiens, UniProt P19419 1-428); settings: protein: recombinant; tags: N-terminal GST; dsDNA, one strand shown
# T2 sequence: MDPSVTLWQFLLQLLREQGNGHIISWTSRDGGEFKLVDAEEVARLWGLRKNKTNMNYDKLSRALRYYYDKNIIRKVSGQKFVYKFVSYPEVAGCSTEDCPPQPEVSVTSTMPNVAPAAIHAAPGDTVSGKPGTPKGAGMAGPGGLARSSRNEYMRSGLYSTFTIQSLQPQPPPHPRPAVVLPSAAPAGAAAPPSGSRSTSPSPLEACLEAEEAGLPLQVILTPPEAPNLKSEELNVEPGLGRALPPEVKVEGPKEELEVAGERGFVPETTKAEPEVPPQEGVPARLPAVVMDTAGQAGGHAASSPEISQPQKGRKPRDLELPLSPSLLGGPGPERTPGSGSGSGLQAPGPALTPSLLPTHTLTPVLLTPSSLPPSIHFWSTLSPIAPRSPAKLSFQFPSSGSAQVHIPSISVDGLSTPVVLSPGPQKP
# Procedure, shortened: as §1
# [3] = target: T3, GABPA (Homo sapiens, UniProt Q06546 1-454); settings: protein: recombinant; tags: N-terminal GST; dsDNA, one strand shown
# T3 sequence: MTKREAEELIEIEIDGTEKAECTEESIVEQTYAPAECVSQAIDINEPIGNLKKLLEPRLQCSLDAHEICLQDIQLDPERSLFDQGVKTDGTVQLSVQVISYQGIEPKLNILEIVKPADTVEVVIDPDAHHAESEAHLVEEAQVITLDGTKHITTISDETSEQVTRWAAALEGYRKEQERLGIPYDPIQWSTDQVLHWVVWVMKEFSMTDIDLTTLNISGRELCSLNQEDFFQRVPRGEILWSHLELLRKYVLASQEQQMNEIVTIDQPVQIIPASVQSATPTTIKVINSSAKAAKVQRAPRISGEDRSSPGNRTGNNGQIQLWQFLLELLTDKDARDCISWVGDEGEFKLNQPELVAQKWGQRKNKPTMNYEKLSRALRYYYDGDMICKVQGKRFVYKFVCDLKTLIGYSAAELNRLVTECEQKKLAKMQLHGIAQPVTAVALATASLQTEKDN
# Procedure, shortened: as §1
# [4] = target: T4, ERG (Homo sapiens, UniProt P11308 1-479); settings: protein: recombinant; tags: N-terminal GST; dsDNA, one strand shown
# T4 sequence: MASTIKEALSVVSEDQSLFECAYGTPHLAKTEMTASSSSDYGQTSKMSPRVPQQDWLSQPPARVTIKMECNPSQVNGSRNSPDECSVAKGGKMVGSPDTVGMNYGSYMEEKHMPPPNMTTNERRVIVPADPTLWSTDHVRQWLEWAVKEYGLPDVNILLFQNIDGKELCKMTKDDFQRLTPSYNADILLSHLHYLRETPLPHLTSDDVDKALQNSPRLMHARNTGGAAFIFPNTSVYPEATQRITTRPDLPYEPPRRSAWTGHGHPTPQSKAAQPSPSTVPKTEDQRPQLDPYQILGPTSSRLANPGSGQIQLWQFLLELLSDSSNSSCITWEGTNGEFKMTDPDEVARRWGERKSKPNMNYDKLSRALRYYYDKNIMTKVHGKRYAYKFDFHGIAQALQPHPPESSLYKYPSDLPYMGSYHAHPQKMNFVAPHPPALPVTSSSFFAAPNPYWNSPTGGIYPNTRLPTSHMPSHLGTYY
# Procedure, shortened: as §1
# [5] = target: ELF1 (Homo sapiens, UniProt P32519 1-619); settings: protein: recombinant; tags: N-terminal GST; dsDNA, one strand shown
# Procedure, shortened: as §1
# [6] = target: T5, EHF (Homo sapiens, UniProt Q9NZC4 1-300); settings: protein: recombinant; tags: N-terminal GST; dsDNA, one strand shown
# T5 sequence: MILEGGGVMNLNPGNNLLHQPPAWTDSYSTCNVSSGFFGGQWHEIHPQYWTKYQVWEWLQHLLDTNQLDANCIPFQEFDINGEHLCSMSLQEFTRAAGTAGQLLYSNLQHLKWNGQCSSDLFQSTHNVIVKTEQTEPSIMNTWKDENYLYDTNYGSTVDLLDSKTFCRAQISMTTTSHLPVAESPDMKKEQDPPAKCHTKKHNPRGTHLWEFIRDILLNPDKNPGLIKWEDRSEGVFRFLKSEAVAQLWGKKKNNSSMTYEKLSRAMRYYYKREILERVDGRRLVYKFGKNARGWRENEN
# Procedure, shortened: as §1
# [7] = target: SPI1 (Homo sapiens, UniProt P17947 1-270); settings: protein: recombinant; tags: N-terminal GST; dsDNA, one strand shown
# Procedure, shortened: as §1
# [8] = target: T6, ELK3 (Homo sapiens, UniProt P41970 1-407); settings: protein: recombinant; tags: N-terminal GST; dsDNA, one strand shown
# T6 sequence: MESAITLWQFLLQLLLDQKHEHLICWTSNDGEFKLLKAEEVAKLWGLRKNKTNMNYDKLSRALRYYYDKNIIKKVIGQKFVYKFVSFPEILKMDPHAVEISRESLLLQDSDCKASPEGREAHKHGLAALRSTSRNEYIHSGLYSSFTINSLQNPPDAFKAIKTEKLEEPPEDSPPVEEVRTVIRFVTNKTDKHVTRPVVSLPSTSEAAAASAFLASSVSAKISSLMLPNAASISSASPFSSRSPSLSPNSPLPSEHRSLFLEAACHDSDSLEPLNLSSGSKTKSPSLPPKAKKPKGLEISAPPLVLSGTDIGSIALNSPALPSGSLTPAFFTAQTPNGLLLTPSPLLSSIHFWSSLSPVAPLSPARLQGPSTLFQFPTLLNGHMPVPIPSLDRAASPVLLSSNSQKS
# Procedure, shortened: as §1
# [9] = target: T7, FEV (Homo sapiens, UniProt Q99581 1-238); settings: protein: recombinant; tags: N-terminal GST; dsDNA, one strand shown
# T7 sequence: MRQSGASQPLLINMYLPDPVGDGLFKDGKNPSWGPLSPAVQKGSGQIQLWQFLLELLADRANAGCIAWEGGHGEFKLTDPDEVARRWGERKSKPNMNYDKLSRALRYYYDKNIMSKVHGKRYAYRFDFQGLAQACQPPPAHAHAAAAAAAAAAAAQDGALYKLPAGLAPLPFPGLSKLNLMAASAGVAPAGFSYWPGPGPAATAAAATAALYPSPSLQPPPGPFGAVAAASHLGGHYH
# Procedure, shortened: as §1
# [10] = target: ETV5 (Homo sapiens, UniProt P41161 1-510); settings: protein: recombinant; tags: N-terminal GST; dsDNA, one strand shown
# Procedure, shortened: as §1
# [11] = target: HSF1 (Homo sapiens, UniProt Q00613 1-529); settings: protein: recombinant; tags: N-terminal GST; chain copies: 3; dsDNA, one strand shown
# Procedure, shortened: as §1
# [12] = target: T8, SPIC (Homo sapiens, UniProt Q8N5J4 1-248); settings: protein: recombinant; tags: N-terminal GST; dsDNA, one strand shown
# T8 sequence: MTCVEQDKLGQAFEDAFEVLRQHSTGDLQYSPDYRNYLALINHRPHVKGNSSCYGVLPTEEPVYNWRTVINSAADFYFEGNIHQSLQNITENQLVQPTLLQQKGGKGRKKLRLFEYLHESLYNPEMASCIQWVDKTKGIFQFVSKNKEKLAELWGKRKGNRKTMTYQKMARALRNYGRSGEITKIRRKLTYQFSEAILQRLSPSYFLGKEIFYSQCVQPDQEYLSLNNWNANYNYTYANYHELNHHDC
# Procedure, shortened: as §1
# [13] = target: ELF4 (Homo sapiens, UniProt Q99607 1-663); settings: protein: recombinant; tags: N-terminal GST; dsDNA, one strand shown
# Procedure, shortened: as §1
# [14] = target: T9, ELK4 (Homo sapiens, UniProt P28324-2 1-405); settings: protein: recombinant; tags: N-terminal GST; dsDNA, one strand shown
# T9 sequence: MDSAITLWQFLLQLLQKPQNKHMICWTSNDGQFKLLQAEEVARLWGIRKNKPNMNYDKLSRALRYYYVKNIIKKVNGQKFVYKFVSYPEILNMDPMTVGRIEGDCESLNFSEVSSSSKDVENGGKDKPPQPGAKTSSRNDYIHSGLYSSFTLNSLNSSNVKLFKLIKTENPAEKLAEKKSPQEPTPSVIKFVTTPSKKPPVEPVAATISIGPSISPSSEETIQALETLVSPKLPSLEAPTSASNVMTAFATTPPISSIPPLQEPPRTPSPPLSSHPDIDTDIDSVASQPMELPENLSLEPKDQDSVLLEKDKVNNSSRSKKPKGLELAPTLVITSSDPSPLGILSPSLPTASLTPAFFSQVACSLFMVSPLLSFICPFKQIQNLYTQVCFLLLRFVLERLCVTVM
# Procedure, shortened: as §1
# [15] = target: T10, ETV2 (Homo sapiens, UniProt O00321 1-342); settings: protein: recombinant; tags: N-terminal GST; dsDNA, one strand shown
# T10 sequence: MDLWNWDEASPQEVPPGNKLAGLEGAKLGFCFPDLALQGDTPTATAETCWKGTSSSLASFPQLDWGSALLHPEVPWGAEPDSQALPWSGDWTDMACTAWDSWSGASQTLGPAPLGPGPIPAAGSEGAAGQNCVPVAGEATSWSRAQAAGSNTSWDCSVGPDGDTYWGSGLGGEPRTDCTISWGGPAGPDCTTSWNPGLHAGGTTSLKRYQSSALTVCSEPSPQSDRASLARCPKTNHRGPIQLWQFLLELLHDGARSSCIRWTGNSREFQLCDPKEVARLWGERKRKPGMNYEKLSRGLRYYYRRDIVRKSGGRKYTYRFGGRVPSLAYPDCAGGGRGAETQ
# Procedure, shortened: as §1
# [16] = target: T11, ELF3 (Homo sapiens, UniProt P78545 1-371); settings: protein: recombinant; tags: N-terminal GST; dsDNA, one strand shown
# T11 sequence: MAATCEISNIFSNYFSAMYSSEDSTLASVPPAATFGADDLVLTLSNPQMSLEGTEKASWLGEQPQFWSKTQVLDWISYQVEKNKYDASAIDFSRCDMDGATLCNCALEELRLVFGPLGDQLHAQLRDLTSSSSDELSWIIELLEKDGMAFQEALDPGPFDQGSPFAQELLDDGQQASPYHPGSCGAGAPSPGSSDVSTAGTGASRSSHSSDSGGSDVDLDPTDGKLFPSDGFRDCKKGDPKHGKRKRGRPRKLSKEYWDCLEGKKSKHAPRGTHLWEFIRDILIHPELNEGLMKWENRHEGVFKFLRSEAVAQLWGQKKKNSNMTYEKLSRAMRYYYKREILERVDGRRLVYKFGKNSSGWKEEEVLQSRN
# Procedure, shortened: as §1
# [17] = target: CRX (Homo sapiens, UniProt O43186 1-299); settings: protein: recombinant; tags: N-terminal GST; dsDNA, one strand shown
# Procedure, shortened: as §1
# [18] = target: ETV1 (Homo sapiens, UniProt P50549 1-477); settings: protein: recombinant; tags: N-terminal GST; dsDNA, one strand shown
# Procedure, shortened: as §1
# CRX, sequence (O43186 whole entry): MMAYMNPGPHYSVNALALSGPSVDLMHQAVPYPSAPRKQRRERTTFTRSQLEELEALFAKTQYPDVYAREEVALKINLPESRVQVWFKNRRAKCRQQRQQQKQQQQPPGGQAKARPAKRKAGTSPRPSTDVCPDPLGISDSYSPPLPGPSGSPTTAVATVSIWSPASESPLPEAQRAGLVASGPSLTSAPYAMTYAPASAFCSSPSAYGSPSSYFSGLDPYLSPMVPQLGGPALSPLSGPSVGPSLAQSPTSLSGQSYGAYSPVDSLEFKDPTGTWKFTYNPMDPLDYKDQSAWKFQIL
# HSF1, sequence (Q00613 whole entry): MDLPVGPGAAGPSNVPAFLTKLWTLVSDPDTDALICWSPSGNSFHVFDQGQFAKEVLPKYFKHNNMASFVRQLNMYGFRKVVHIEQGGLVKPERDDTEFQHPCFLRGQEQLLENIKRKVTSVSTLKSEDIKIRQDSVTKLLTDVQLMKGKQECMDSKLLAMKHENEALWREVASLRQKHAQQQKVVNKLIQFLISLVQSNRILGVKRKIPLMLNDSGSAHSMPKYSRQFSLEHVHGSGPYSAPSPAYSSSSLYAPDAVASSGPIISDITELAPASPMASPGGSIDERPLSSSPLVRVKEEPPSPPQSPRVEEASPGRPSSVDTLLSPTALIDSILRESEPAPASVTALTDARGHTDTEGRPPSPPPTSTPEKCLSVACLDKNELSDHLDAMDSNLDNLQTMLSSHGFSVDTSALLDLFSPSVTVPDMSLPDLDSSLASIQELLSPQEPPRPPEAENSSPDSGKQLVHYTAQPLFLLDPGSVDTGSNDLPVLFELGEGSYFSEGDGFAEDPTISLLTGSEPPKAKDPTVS
# ELF1, sequence (P32519 whole entry): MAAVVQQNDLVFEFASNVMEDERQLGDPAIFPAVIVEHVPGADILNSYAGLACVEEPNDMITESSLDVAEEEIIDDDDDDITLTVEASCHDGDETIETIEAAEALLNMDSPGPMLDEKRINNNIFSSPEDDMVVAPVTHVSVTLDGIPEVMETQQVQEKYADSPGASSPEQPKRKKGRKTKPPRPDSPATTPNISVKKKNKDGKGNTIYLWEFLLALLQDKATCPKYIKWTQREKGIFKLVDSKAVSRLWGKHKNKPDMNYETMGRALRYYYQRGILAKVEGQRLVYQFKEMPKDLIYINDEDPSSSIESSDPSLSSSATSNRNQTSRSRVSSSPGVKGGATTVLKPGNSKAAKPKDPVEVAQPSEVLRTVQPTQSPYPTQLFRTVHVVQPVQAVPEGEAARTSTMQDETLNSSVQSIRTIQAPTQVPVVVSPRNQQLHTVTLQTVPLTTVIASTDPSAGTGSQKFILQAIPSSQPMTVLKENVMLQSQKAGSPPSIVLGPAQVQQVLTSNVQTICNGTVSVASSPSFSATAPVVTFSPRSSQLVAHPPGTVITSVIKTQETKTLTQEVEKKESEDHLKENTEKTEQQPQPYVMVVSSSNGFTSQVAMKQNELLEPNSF
# ELF4, sequence (Q99607 whole entry): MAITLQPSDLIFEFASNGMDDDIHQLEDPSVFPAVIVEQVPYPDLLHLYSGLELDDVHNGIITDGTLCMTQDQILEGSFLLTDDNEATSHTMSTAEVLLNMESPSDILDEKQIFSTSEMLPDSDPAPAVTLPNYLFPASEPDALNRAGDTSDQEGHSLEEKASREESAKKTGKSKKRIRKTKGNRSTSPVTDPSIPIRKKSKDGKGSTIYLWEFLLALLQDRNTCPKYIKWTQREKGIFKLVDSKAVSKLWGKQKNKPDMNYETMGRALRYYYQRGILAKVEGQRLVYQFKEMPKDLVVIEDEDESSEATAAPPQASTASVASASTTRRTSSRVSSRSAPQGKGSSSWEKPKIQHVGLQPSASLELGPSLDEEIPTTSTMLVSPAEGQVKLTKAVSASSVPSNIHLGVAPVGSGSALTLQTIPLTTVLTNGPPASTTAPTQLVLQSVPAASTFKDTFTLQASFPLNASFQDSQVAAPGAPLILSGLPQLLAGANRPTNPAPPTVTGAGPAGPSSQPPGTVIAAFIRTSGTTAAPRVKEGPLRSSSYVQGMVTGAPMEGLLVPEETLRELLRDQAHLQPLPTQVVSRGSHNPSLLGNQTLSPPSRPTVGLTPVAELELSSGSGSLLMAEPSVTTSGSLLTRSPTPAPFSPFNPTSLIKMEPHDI
# ETV5, sequence (P41161 whole entry): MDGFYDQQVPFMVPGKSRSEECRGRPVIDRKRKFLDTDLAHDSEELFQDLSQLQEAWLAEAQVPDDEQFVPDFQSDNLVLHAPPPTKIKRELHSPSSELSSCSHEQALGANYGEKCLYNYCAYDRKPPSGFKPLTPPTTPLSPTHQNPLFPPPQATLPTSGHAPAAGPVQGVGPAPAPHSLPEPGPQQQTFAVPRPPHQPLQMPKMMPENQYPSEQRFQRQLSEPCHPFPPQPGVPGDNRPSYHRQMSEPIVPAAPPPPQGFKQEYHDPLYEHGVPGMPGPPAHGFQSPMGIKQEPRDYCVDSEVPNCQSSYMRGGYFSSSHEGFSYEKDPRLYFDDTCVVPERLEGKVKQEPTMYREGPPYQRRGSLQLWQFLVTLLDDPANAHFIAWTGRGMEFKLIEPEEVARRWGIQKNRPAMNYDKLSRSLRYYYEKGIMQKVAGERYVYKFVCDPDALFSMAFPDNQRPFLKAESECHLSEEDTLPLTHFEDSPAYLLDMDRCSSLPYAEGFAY
# ETV1, sequence (P50549 whole entry): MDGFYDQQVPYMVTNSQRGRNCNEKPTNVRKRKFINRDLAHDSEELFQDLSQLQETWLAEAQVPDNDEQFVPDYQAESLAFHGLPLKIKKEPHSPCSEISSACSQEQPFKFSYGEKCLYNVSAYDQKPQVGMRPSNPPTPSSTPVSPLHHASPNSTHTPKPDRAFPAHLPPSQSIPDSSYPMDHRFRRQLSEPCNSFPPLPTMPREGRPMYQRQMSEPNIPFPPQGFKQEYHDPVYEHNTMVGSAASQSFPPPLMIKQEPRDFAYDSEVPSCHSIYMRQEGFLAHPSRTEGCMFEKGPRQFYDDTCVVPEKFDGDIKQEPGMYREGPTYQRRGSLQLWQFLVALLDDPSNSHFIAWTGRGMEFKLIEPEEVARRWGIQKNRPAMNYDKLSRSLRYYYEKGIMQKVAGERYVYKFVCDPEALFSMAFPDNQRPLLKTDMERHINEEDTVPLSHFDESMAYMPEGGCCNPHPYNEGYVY
sequence,measurement,setting,value
TACTGA,binding signal,[1],"1.03 fold enrichment (6-mer frequency, TF over GST control)"
same,binding signal,[2],"1.08 fold enrichment (6-mer frequency, TF over GST control)"
same,binding signal,[3],"1.06 fold enrichment (6-mer frequency, TF over GST control)"
same,binding signal,[4],"1.03 fold enrichment (6-mer frequency, TF over GST control)"
same,binding signal,[5],"1.13 fold enrichment (6-mer frequency, TF over GST control)"
same,binding signal,[6],"1.13 fold enrichment (6-mer frequency, TF over GST control)"
same,binding signal,[7],"1.02 fold enrichment (6-mer frequency, TF over GST control)"
same,binding signal,[8],"1.09 fold enrichment (6-mer frequency, TF over GST control)"
same,binding signal,[9],"1.03 fold enrichment (6-mer frequency, TF over GST control)"
same,binding signal,[10],"1.13 fold enrichment (6-mer frequency, TF over GST control)"
same,binding signal,[11],"1.07 fold enrichment (6-mer frequency, TF over GST control)"
same,binding signal,[12],"1.03 fold enrichment (6-mer frequency, TF over GST control)"
same,binding signal,[13],"1.11 fold enrichment (6-mer frequency, TF over GST control)"
same,binding signal,[14],"1.32 fold enrichment (6-mer frequency, TF over GST control)"
same,binding signal,[15],"1.12 fold enrichment (6-mer frequency, TF over GST control)"
same,binding signal,[16],"1.2 fold enrichment (6-mer frequency, TF over GST control)"
same,binding signal,[17],"1.2 fold enrichment (6-mer frequency, TF over GST control)"
same,binding signal,[18],"1.02 fold enrichment (6-mer frequency, TF over GST control)"

# From publication PMC7862700, “An all-to-all approach to the identification of sequence-specific readers for epigenetic DNA modifications on cytosine”
